Source: article PMC4336329 (PLoS ONE, 2015)
Screen size: about 310,000 compounds; about 2,200 (0.71%) showed an effect of 50% or more. The effect is printed as a negative number. What follows is part of a selection rich in strong results, with near analogues and random picks from the rest.

Biological target: human ether-à-go-go-related gene (hERG) potassium channel (human, UniProt Q12809)
Assay: primary screen, population patch clamp on CHO cells stably expressing hERG; higher = less effect of the substance

Chain of human ether-à-go-go-related gene (hERG) potassium channel (Q12809 whole entry, looked up): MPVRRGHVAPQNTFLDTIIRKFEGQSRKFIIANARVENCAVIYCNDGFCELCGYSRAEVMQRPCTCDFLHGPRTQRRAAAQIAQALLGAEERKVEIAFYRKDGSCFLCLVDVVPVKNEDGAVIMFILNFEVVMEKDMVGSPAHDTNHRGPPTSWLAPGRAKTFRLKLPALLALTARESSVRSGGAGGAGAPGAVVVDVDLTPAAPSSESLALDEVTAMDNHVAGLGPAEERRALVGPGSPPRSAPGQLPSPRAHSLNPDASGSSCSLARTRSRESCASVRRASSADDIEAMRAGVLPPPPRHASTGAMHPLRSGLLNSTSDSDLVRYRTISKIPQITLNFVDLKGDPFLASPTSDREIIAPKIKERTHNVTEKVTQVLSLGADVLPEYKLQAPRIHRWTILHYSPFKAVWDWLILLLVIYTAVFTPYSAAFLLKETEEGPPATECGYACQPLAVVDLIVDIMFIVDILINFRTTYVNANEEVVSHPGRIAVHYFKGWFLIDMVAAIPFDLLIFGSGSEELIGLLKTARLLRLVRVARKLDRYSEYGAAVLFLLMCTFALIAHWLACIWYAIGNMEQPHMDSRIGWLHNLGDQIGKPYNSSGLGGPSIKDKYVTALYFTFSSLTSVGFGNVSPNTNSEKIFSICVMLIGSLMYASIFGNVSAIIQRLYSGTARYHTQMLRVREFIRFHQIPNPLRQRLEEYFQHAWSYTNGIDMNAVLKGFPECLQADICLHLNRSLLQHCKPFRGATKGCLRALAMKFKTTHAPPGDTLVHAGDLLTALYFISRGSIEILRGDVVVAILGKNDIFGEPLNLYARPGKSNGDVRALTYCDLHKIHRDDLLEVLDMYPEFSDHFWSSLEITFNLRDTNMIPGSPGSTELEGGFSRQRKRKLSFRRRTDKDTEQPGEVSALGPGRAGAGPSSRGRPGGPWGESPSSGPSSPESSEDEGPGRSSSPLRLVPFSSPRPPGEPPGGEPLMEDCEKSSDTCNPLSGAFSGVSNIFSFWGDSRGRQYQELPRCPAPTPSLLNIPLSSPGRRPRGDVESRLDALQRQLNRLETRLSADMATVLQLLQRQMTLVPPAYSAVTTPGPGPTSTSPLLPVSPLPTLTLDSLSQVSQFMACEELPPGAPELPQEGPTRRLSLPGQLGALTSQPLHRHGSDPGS

Row | SMILES | hERG current change (%, negative = inhibition) at 1uM [%]
1 | COC(=O)c1sccc1-n1cccc1C(=O)C(=O)N1CCCC1 | 6.84
2 | CC1CN(S(=O)(=O)c2ccc(C(=O)NCCCn3ccnc3)cc2)CC(C)O1 (centres unmarked) | 11.7
3 | COc1cc(NC(=O)CSc2nccc(C)n2)c(C(=O)O)cc1OC | -7.07
4 | C=CCOc1ccccc1/C=N/NC(=O)Cc1ccccc1 | 14.3
5 | CCn1c(SCC(=O)NCCc2ccccc2)nnc1C(C)C | 12
6 | CC(C)Cn1c(N2CCN(C(=O)/C=C/c3ccccc3)CC2)nc2ccccc21 | -32.9
7 | COc1ccc(C(=O)N2CCC(C(=O)c3ccc(F)cc3)CC2)cc1 | -66.1
8 | O=C(O)c1cc2ccccc2cc1Nc1ccccc1 | 6.84
9 | CCN1CCc2c(sc(NC(=S)NC(=O)c3ccco3)c2C(N)=O)C1 | 15.8
10 | Cc1onc(-c2ccccc2)c1C(=O)OCc1nnc(-c2ccc([N+](=O)[O-])cc2)o1 | -51.2
11 | Cc1ccc(S(=O)(=O)N(CCC#N)CCN2CCCC2)cc1 | 2.4
12 | Cc1ccc(-c2nn(-c3ccccc3)cc2/C=N/n2c(-c3cccs3)n[nH]c2=S)cc1 | 15
13 | COc1cc(/C=N/NC(=O)C2CCN(CC(O)COCc3ccccc3)CC2)ccc1O (centres unmarked) | -63.6
14 | CCCCCCn1c(SCC(C)C)nc2c1c(=O)[nH]c(=O)n2C | 10.1
15 | OCCN(Cc1nc(-c2ccc3c(c2)OCO3)no1)Cc1cccs1 | 7.42
16 | COc1ccc(S(=O)(=O)N2CCN(C)CC2)c2ccccc12 | 9.59
17 | COc1cccc(-c2noc(CCC(=O)NC3CCCCC3)n2)c1 | 0.894
18 | O=C(CCc1ccccc1)N1CCN(c2ccc([N+](=O)[O-])cc2)CC1 | -67.4
19 | CCOC(=O)C1CCN(C2CC(=O)N(c3ccc(OCC)cc3)C2=O)CC1 (centres unmarked) | 2.22
20 | COc1ccc(C(=O)NC2CCCCCCC2)cc1OC | 9.08
21 | COc1ccc(OCC(=O)Nc2ccc(N3CCN(C(=O)c4ccccc4)CC3)c(Cl)c2)cc1 | 9.86
22 | CN(C)CCNc1nc2c(c(=O)[nH]c(=O)n2C)n1CC(O)COc1ccc(Cl)cc1 (centres unmarked) | 5.04
23 | CC1(C(=O)N2CCN(c3ccc([N+](=O)[O-])cc3)CC2)CC1(Cl)Cl (centres unmarked) | -64.3
24 | O=C(CCCC(=O)N1CCN(c2ccc([N+](=O)[O-])cc2)CC1)c1ccccc1 | -66

Row | SMILES | hERG current change (%, negative = inhibition) at 1uM [%]
25 | COc1ccc(CNC(=O)C2(CC3CC(c4ccccc4)=NO3)CCN(C(=O)OC(C)(C)C)CC2)cc1 (centres unmarked) | 2.59
26 | Cc1ccc2nc(N3CCN(C(=O)c4ccco4)CC3)sc2c1 | -7.42
27 | C/C(=N/NC(=O)c1ccc(Br)o1)c1cccc(NC(=O)c2ccc(C)o2)c1 | -58
28 | CCC(=O)Nc1ccc(NC(=O)c2cc3ccccc3o2)cc1 | -5.21
29 | c1ccc(-c2oc3ncnc(NCCN4CCOCC4)c3c2-c2ccccc2)cc1 | 9.8
30 | Cn1ccc(NC(=O)c2ccc(Cl)cc2)n1 | 11
31 | CNC(=O)c1[nH]cnc1C(=O)N[C@@H](CC(C)C)C(=O)OCc1ccccc1 | -51.8
32 | Cc1ccc(Cl)cc1N1CCN(C(=O)c2cc3c(=O)[nH]c4ccccc4c3n2C)CC1 | 10.4
33 | Cc1ccc(NC(=O)c2ccc3ccccc3n2)cc1S(=O)(=O)N1CCOCC1 | 14
34 | COC(=O)Oc1ccc(/C=N/NC(=O)CN(c2ccccc2Cl)S(C)(=O)=O)cc1OC | 9.16
35 | COc1ccccc1C(=O)Nc1ccnn1C1CCN(C(=O)C2CCOC2)CC1 (centres unmarked) | 4.19
36 | O=C(Cc1ccc([N+](=O)[O-])cc1)OCc1c(F)cccc1Cl | 14.7
37 | COc1cccc(Nc2nnc(Cc3cccnc3)c3ccccc23)c1 | -83.2
38 | CC(C)CCN1CCN(Cc2cccn2-c2ccccn2)CC1CCO (centres unmarked) | -36.6
39 | CCOC(=O)c1[nH]c(C)c(C(=O)N2CCN(c3ccccc3)CC2)c1C | -3.94
40 | Cc1ccc(C(C(=O)NC2CCCC2)N(Cc2ccccc2)C(=O)c2csnn2)o1 (centres unmarked) | 12.4
41 | COC(=O)C(C(=O)Nc1cccc(Cl)c1C)C1CCCC1 (centres unmarked) | 5.04
42 | Cc1nn(C(C)C(=O)Nc2ccc(Cl)cn2)c(C)c1[N+](=O)[O-] (centres unmarked) | 2.84
43 | O=c1c2[nH]c3ccc(F)cc3c2ncn1CC1CCCO1 (centres unmarked) | 4.81
44 | Cl.c1ccc2c(c1)nc1n2CCN1CCN1CCCC1 | 18.3
45 | CN(C)CCCN(C(=O)COc1ccc(Cl)cc1)c1nc2ccc(F)cc2s1.Cl | 8.45
46 | CCCCN(C)C(=O)c1nc2ccccn2c1CN1CCN(c2ncccn2)CC1 | 6.17
47 | Cc1cccc(OCC(=O)Nc2ccc3c(c2)nc(CCN2CCN(c4ccccn4)CC2)n3C)c1 | -67
